From the supplement of paper PMC6522484 come the findings set out here.

Structures can show the parent of a compound that is named as a salt. ± gives the standard deviation of the averaged measurements.

For the experiment, the system named is DLD1. As to the kind of experiment: cell viability (CellTiter-Glo) relative to plate median (fraction of plate median); higher = more viable cells. The settings on record: 10 µM; treatment time 24 h; reporter: 7TFP. The method in brief: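 Kinase inhibitor library compounds were added at a final 10 µM for 24 h to colorectal cancer cells in 384-well plates, 24 h after seeding. The cells stably expressed lentiviral TCF/Wnt firefly luciferase reporters. Firefly luciferase and CellTiterGlo luminescence came from parallel plates, and each well was normalised to its plate median (webcellHTS2, additive, untransformed), averaged over two independent replicates.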
As for `O=C(NOC[C@H](O)CO)c1ccc(F)c(F)c1Nc1ccc(I)cc1F`, the cell viability stood at 1.25 ± 0.064. As for `Cc1cnc(Nc2ccc(N3CCN(C)CC3)cc2)nc1Nc1cccc(S(=O)(=O)NC(C)(C)C)c1`, the cell viability was 0.833 ± 0.04. Consider `N#CCNC(=O)c1ccc(-c2ccnc(Nc3ccc(N4CCOCC4)cc3)n2)cc1`, for which the cell viability came out at 1.06 ± 0.014. Take `COc1ccc2c(OCc3nnc4ccc(-c5ccccc5)nn34)ccnc2c1`: the cell viability came out at 1.17 ± 0.05.

`Oc1cc(O)cc(/C=C/c2ccc(O)c(O)c2)c1` [Piceatannol] gave a cell viability of 1.12 ± 0.042. For `CN1CC[C@H](c2c(O)cc(O)c3c(=O)cc(-c4ccccc4Cl)oc23)[C@H](O)C1` [Flavopiridol hydrochloride], the cell viability came out at 1.27 ± 0.2.

The compound `CO[C@H]1C[C@@H]2CC[C@@H](C)[C@@](O)(O2)C(=O)C(=O)N2CCCC[C@H]2C(=O)O[C@H]([C@H](C)C[C@@H]2CC[C@@H](O)[C@H](OC)C2)CC(=O)[C@H](C)/C=C(\C)[C@@H](O)[C@@H](OC)C(=O)[C@H](C)C[C@H](C)/C=C/C=C/C=C/1C` [Rapamycin (Sirolimus)] registered a cell viability of 1.07 ± 0.1. In turn, `CC(=O)Nc1nc(C)c(-c2ccc(Cl)c(S(=O)(=O)NCCO)c2)s1` registered a cell viability of 0.939 ± 0.13.

With `O=C1NC(=O)[C@@H](c2cn3c4c(cccc24)CCC3)[C@@H]1c1c[nH]c2ccccc12` [ARQ 197 (Tivantinib)], the cell viability came to 0.995 ± 0.18.

In the case of `CCC(=O)N1CCN(c2ccc(-n3c(=O)ccc4cnc5ccc(-c6cnc7ccccc7c6)cc5c43)cc2C(F)(F)F)CC1` [Torin 1], the cell viability was determined as 0.914 ± 0.16.

`O=C1NC(=O)/C(=C\c2ccc3nccnc3c2)S1` yielded a cell viability of 1 ± 0.038.

On to `O=C1NC(=O)C(c2ccccc2[N+](=O)[O-])=C1Nc1ccc(O)c(Cl)c1`, for which the cell viability was found to be 1.13 ± 0.2. As to `CCn1c(-c2nonc2N)nc2c(C#CC(C)(C)O)ncc(OC[C@H]3CCCNC3)c21`, the cell viability stood at 0.909 ± 0.074. `O=C1NCCc2[nH]c(-c3ccncc3)cc21` gave a cell viability of 1.03 ± 0.14. As to `Cc1ccc(NC(=O)c2ccc(CN3CCN(C)CC3)cc2)cc1Nc1nccc(-c2cccnc2)n1` [Imatinib Mesylate], the cell viability is 0.9835 ± 0.0064. With `Cc1[nH]c(/C=C2\C(=O)Nc3ccccc32)c(C)c1CCC(=O)O`, the cell viability was determined as 0.941 ± 0.028. Compound `CC(=O)Nc1cccc(-n2c(=O)n(C3CC3)c(=O)c3c(Nc4ccc(I)cc4F)n(C)c(=O)c(C)c32)c1` had a cell viability of 1.33 ± 0.057. Consider `COc1cc2c(Oc3ccc(NC(=O)C4(C(=O)Nc5ccc(F)cc5)CC4)cc3F)ccnc2cc1OCCCN1CCOCC1`, for which the cell viability is 0.845 ± 0.044. Turning to `O=C(NC1CCNCC1)c1n[nH]cc1NC(=O)c1c(Cl)cccc1Cl`, the cell viability was 1.16 ± 0.33. Regarding `C#Cc1cccc(Nc2ncnc3cc(OCCOC)c(OCCO)cc23)c1` [OSI-420 (Desmethyl Erlotinib)], the cell viability came to 0.993 ± 0.038.

Turning to `CN(C)CCOc1ccc(-c2nc(-c3ccncc3)c(-c3ccc4c(c3)CC/C4=N\O)[nH]2)cc1`, the cell viability was determined as 1.04 ± 0.071. For `NC(=O)Nc1sc(-c2ccc(F)cc2)cc1C(N)=O` the value was 0.951 ± 0.033; for `COc1cc2c(Oc3ccc4[nH]c(C)cc4c3F)ncnc2cc1OCCCN1CCCC1` [Cediranib (AZD2171)], 0.659 ± 0.18; for `C=CC(=O)Nc1cccc(Sc2nc(Nc3ccc(N4CCN(C)CC4)cc3)ncc2Cl)c1`, 1.1 ± 0.035. With `COc1cc(Nc2ncc(F)c(Nc3ccc4c(n3)NC(=O)C(C)(C)O4)n2)cc(OC)c1OC` [R406(free base)], the cell viability was 1.2 ± 0.18. `O=C(Nc1cc(C(F)(F)F)cc(C(F)(F)F)c1)c1cc(Cl)ccc1O` registered a cell viability of 0.48 ± 0.1. `Cc1cc(C(=O)NOCCO)c(Nc2ccc(I)cc2F)n(C)c1=O` registered a cell viability of 1.19 ± 0.042.

In turn, `O=C(NC[C@H](O)CO)c1ccncc1Nc1ccc(I)cc1F` yielded a cell viability of 1.15 ± 0.078. For `CNC(=O)c1ccccc1Nc1nc(Nc2ccc(N3CCOCC3)cc2OC)ncc1Cl` the value was 0.8225 ± 0.00071; for `CC(C)(C)c1cnc(CSc2cnc(NC(=O)C3CCNCC3)s2)o1`, 1.09 ± 0.12; for `COc1ccc(S(=O)(=O)N(C(C)=O)c2ccccc2/C=C/c2cc[n+]([O-])cc2)cc1`, 0.982 ± 0.14. Compound `Cn1cc(C2=C(c3ccc(Cl)cc3Cl)C(=O)NC2=O)c2ccccc21` returned a cell viability of 1.05 ± 0.18.

Regarding `Cn1cnc2c(F)c(Nc3ccc(Br)cc3Cl)c(C(=O)NOCCO)cc21` [AZD6244 (Selumetinib)], the cell viability came to 1.11 ± 0.042. For `O=c1cc(N2CCOCC2)oc2c(-c3ccccc3)cccc12` the value was 1 ± 0.092.

In the case of `O=C(O)c1ccc(Nc2ncc3c(n2)-c2ccc(Cl)cc2C(c2c(F)cccc2F)=NC3)cc1`, the cell viability turned out to be 1.06 ± 0.028. As to `Nc1ccc(-c2ccc3ncc4ccc(=O)n(-c5cccc(C(F)(F)F)c5)c4c3c2)cn1` [Torin 2], the cell viability was found to be 0.949 ± 0.031. For `CCn1nnc2c(N3CCOCC3)nc(-c3ccc(NC(=O)Nc4ccc(C(=O)N5CCN(C)CC5)cc4)cc3)nc21` the value was 1.21 ± 0.16; for `N#C/C(=C\c1ccc(O)c(O)c1)C(=O)NCc1ccccc1`, 0.874 ± 0.063.

For the compound `COc1cc2ncnc(Nc3cccc(Br)c3)c2cc1OC`, the cell viability stood at 1.15 ± 0.15.
